Shown are actives, neighbours in structure and some others; about 14% of the full set was active somewhere.
MARV entry inh: qHTS for inhibitors of binding or entry into cells for Marburg Virus | hit rate 1.8% among 300,000 | Marburg virus pseudotyped entry inhibition, cell reporter | Potency, µM (titrated, usually from 37.8 µM), hits mostly inhibitors | AID 540276, 2011; calls by dose curve; tested in HEK293 cells
Pf growth 96h: Primary qHTS for delayed death inhibitors of the malarial parasite plastid, 96 hour incubation | P. falciparum luciferase reporter growth, 96 h | Potency, µM (doses to about 28.7 µM), actives largely listed as inhibitors | hit rate 6.9% among 320,000
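P. falciparum expressing integrated firefly luciferase, in erythrocytes at 2% hematocrit, 0.05% parasitemia, incubated with compounds 96 h at 37 C, 5% CO2. Growth inhibition read as loss of luminescence; two-generation exposure targets delayed-death apicoplast inhibitors.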
HCV inh: qHTS Assay for Inhibitors of Hepatitis C Virus (HCV); Huh7.5.1 HCVcc-Cre infection, luciferase reporter, 44 h; Potency, µM (top dose mostly 41.8 µM), hits mostly inhibitors; hit rate 3.4% among 340,000; AID 651820, 2012
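A cell-based infection assay in which seeded cells (1,000 per well) receive test compound after 4 h, are inoculated with HCVcc-Cre at approximately 0.5 moi, and are incubated 44 h before luminescence detection.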
LASV entry inh: qHTS for Inhibitors of binding or entry into cells for Lassa Virus; Potency, µM (series often up to 37.9 µM), most hits filed as inhibitors; AID 540256, 2011; Lassa virus pseudotype entry inhibition, cell reporter; hit rate 1.2% among 300,000; calls by dose curve; tested in HEK293 cells; note: nearly all actives have a fitted effect of over 50% in size
HCMV antiviral: qHTS Assay for inhibitors of the human cytomegalovirus (HCMV). activity change, negative = inhibition, % at 57.5 µM. AID 1259415, 2018. HFF cells, HCMV-luciferase reporter, 72 h; hits give low values. hit rate 4.5% among 410,000; in the data active = activity change below about -60%; inconclusive = no clear call, values can overlap the other calls; inactive = above about -39%
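Inhibition of viral replication was scored as loss of reporter luminescence in HFFs infected with HCMV-luciferase (MOI 1 PFU/cell) for 72 h; compounds tested at 2 doses, normalized to buffer and Salinomycin controls.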
Pf growth 48h: Primary qHTS for delayed death inhibitors of the malarial parasite plastid, 48 hour incubation; Potency, µM (doses to about 28.7 µM), most hits filed as inhibitors; hit rate 5.9% among 310,000; AID 504832, 2011; P. falciparum luciferase growth in erythrocytes, 48 h
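First compound was added to culture medium, then infected red cells at 0.1% parasitemia and 2% hematocrit (final). After incubation at 37 C under 5% CO2, luciferase detection reagent was dispensed and light output recorded.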
Hits are given with their value; i = inactive; ? = inconclusive; nt = no result shown; [ ] = dose if it differs, or a comment. Unless noted, calls come from the whole dose curve; as a rule, active = well fitted inhibition curve with a large enough effect; inconclusive = small, poorly fitted or top-dose-only effect, or another doubt; inactive = no such curve, though single readings can be large or run the other way.

SMILES | MARV entry inh | Pf growth 96h | HCV inh | LASV entry inh | HCMV antiviral | Pf growth 48h
Cc1cccn2c(=O)c3cc(C(=O)NCCN4CCOCC4)c(=N)n(CCN4CCOCC4)c3nc12 | ? | i | i | i | i | ?
C=CCNc1nc(-c2cc3ccccc3o2)cs1 | ? | i | ? | 7.9µM | i | i
O=S1(=O)CC(N2CC=CC2)CN1Cc1cn(Cc2cccc(Cl)c2)nn1 (centres undefined) | nt | nt | nt | nt | i | nt
Nc1cc(N2CCNCC2)c([N+](=O)[O-])cc1Cl | ? | i | i | i | i | i
Cc1cc2c(cc1Cl)N(C(=O)Nc1ccnc3ccccc13)CC2 | ? | nt | nt | i | nt | nt
CC(OC(=O)CCCC(=O)Nc1ccccc1)C(=O)c1ccccc1 (centres undefined) | ? | i | i | i | i | i
COc1ccc(CCNC(=O)CCCn2c(=O)c3cccn3c3cccnc32)c(OC)c1OC | nt | 13µM | ? | nt | i | ?
COc1ccc(-c2cc(=O)oc3c4c(ccc23)OCN(Cc2ccccc2)C4)cc1 | ? | nt | nt | i | i | nt
CC(=O)c1sc2c(c1C)c(=O)n(-c1ccc(Cl)cc1)c(=O)n2Cc1ccc(Cl)cc1 | ? | nt | nt | ? | i | nt
COc1ccc(C(CNC(=O)c2cc(S(=O)(=O)N3CCN(c4ccccc4)CC3)ccc2Cl)N(C)C)cc1 (centres undefined) | nt | nt | 16µM | nt | i | nt
CCN(CC)C(=O)CSc1nc2c(sc(=S)n2-c2ccccc2)c(=O)n1-c1ccc(OC)cc1OC | nt | ? | ? | nt | -69 | 6.6µM
CCc1nc2c(OCc3ccc(OC)cc3)cccn2c1N(C)C(=O)c1ccco1 | nt | nt | nt | nt | i | nt
Cc1ccc(S(=O)(=O)N2CCN(C(=O)c3ccccc3OCc3c(C)noc3C)CC2)cc1 | nt | ? | 0.56µM | nt | i | i
Cc1c(Cl)cccc1NC(=S)NCc1ccccc1 | i | nt | i | i | -78 | nt
COc1ccc(NC(=O)CSCc2cc(=O)n3nc(C4CC4)sc3n2)cc1 | nt | ? | i | nt | i | i
CCOC(=O)C1CCN(C(=O)c2ccc3c(c2)NC(=O)/C(=C\c2cccc(C)c2)S3)CC1 | nt | i | 11µM | nt | i | ?
O=C(Nc1c(C(=O)c2ccc(Cl)cc2)oc2ccccc12)c1cc(=O)c2ccccc2o1 | ? | nt | nt | i | i | nt
C=Cn1ccnc1P(=S)(c1ccc(Cl)cc1)c1nccn1C=C | i | i | i | i | -76 | i
COc1ccc2nc(SCC(=O)N3CCN(c4ccc(F)cc4)CC3)c(C#N)cc2c1 | i | 15µM | i | i | i | ?
O=[N+]([O-])c1ccc(N2CCNCC2)cc1N1CCCCC1 | ? | i | 10µM | i | i | i
Cn1nnc2c(NCc3c(F)cccc3F)ncnc21 | nt | nt | nt | i | i | nt
O=C(C/C=N\O)Nc1ccc(Oc2ccccc2)cc1 | i | i | i | i | i | ?
CCOc1cccc(C(=O)Nc2ccc3oc(-c4cccnc4)nc3c2)c1 | i | ? | 10µM | i | ? | ?
C=CCn1c(SCC(=O)c2ccc(OC)cc2)nnc1-c1ccc2c(c1)OCO2 | i | ? | i | i | i | i
CC(C)[C@H](NC(=O)[C@@H]1Cc2c([nH]c3ccccc23)C2c3ccccc3C(=O)N21)C(=O)NCC1CCCO1 (some centres undefined) | nt | ? | i | nt | i | ?
SMILES | MARV entry inh | Pf growth 96h | HCV inh | LASV entry inh | HCMV antiviral | Pf growth 48h
COc1ccc(C(CNc2ccc(S(=O)(=O)N3CCCC3)cc2[N+](=O)[O-])N2CCCC2)cc1 (centres undefined) | ? | 10µM | ? | ? | i | ?
COC(=O)CN1C(=O)CSc2ccc(S(=O)(=O)Nc3ccc(C(C)=O)cc3)cc21 | nt | nt | nt | i | ? | nt
Cc1ccc(C(=O)Nc2ccc(Br)c(C(F)(F)F)c2)cc1 | 16.4µM | 11.7µM | 11.2µM | ? | i | ?
COc1cc2c(cc1OC)C(COc1ccc(C(C)C)cc1)NCC2 (centres undefined) | nt | 12µM | i | nt | i | ?
COC1=CC2C(=O)C(C1=O)[C@H](c1ccccc1)[C@H]2C (some centres undefined) | i | nt | nt | nt | nt | nt
COc1ccc(S(=O)(=O)N2CC3CC(C2)c2cccc(=O)n2C3)cc1 (centres undefined) | i | i | i | i | -65 | i
Cc1ccc([N+](=O)[O-])c(OCCN2CCCCCC2)c1 | ? | i | i | i | -78 | i
O=C(Nc1ccc(Cl)cc1)N1CCN(c2ncccn2)CC1 | i | ? | i | ? | i | ?
COc1ccc(-c2ccc(CCC(=O)O)n2-c2ccc(Cl)cc2C)cc1 | ? | nt | nt | i | i | nt
COc1ccc(C(=O)/C=C/c2ccccc2OC)c(OC(=O)c2ccc([N+](=O)[O-])cc2)c1 | ? | nt | 13µM | i | i | nt
O=C(O)CSCC(=O)N1CCN(c2ccnc3cc(Cl)ccc23)CC1 | nt | ? | i | nt | nt | ?
CCOC(=O)CSc1nc2c(sc(=S)n2-c2ccccc2)c(=O)n1-c1ccc(OC)cc1OC | nt | i | i | nt | i | 10µM
O=C(Nc1cccc(C(F)(F)F)c1)c1cc2nc(-c3ccc4c(c3)OCO4)cc(C(F)(F)F)n2n1 | i | nt | nt | i | i | nt
O=C(COc1ccccc1)N1CCN(c2ccc([N+](=O)[O-])c(N3CCCCC3)c2)CC1 | i | ? | 7.1µM | ? | i | ?
COC(=O)C1=C(c2ccc(OC(F)(F)F)cc2)C[C@@H]2CC[C@H]1N2C(=O)NC1CC1 | nt | 5.9µM | ? | nt | i | ?
COc1ccc(COC(=O)NNC(=O)c2ccccc2Cl)cc1 | i | ? | i | 4µM | i | i
C[C@H](CO)N1C[C@H](C)[C@@H](CN(C)C(=O)c2ccccn2)Oc2cc(Br)ccc2S1(=O)=O | nt | nt | nt | nt | i | nt
CC1(C)CC(NC(=O)C2CCC(=O)N(Cc3ccccc3F)C2)CC(C)(C)C1 (centres undefined) | i | i | i | i | i | ?
O=C(C1CCCCC1)N1CC(=O)N2CCc3ccccc3C2C1 (centres undefined) | ? | i | nt | ? | nt | i
COc1ccccc1-n1c(SCC(=O)O)nc2c(sc(=S)n2-c2ccc(C)c(C)c2)c1=O | nt | ? | i | nt | i | i
COc1ccccc1CNC(=O)CCn1c(=O)[nH]c2ccsc2c1=O | i | ? | i | i | i | 1µM
Cc1ccc(C(=O)NCCc2nnc3ccc(SCC(=O)Nc4ccccc4C)nn23)cc1 | i | 10µM | i | ? | i | ?
Cc1ccccc1CN1CCc2nc(Nc3ccc4c(c3)OCCO4)ncc2C1 | nt | nt | nt | ? | i | nt
Cc1ccc(N=C(NOCc2ccc(Cl)cc2Cl)c2nonc2N)c(C)c1 | ? | 12µM | i | i | i | nt
CCOc1ccc(NC(=O)C2CCN(S(=O)(=O)c3ccc4c(c3)NC(=O)C(C)S4)CC2)cc1 (centres undefined) | nt | ? | ? | nt | i | ?
CCOC(=O)C1=C(C)OC(N)=C(C(=O)OCC)[C@@]12C(=O)N(CC(N)=O)c1ccccc12 | i | i | i | i | i | i
COC(=O)[C@H]1C[C@@H]1[C@H](NP(=O)(c1ccccc1)c1ccccc1)c1ccccc1 | i | ? | i | i | i | i
CCc1nn(CC(=O)N2CCCCC2)c(=O)c2cc3sc(C)cc3n12 | ? | nt | nt | nt | i | nt

Assay outcomes (PubChem)
